Experimental data reported in PubChem BioAssay AID504832 (National Center for Advancing Translational Sciences (NCATS), 2011).
The campaign covered roughly 310,000 compounds. About 18,000 (5.8%) were called active. Another 22% or so got no clear call; they are omitted. What follows is part of a selection rich in actives, with near analogues and random picks from the rest. A number with no mark means an inactive call. Calls come from the whole dose curve; as a rule, active = well fitted inhibition curve with a large enough effect; inconclusive = small, poorly fitted or top-dose-only effect, or another doubt; inactive = no such curve, though single readings can be large or run the other way.

Assay: Primary qHTS for delayed death inhibitors of the malarial parasite plastid, 48 hour incubation
Details: P. falciparum luciferase growth in erythrocytes; series mostly up to 28.7 µM; activity change, negative = inhibition: at the top concentration
In short: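 Luminescence readout; reporter = integrated firefly luciferase in P. falciparum. RBC culture at 2% hematocrit, 0.1% parasitemia final, 37 C/5% CO2; decreased signal taken as growth inhibition.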
% is set by controls: 0 for no effect and ±100 for the full control effect; potency is the fitted concentration of half-maximal effect.

Point of comparison: Cc1occc1-c1nnc(SCC(=O)NC2(C#N)CCCC2)n1C, “activity change, negative = inhibition” value 1.05%. Against it:
- CSc1ccc(S(=O)(=O)NCC(=O)OCC(=O)NC2(C#N)CCCCC2)cc1[N+](=O)[O-] — higher, 36.9%
- CC(=O)c1ccc(NC(=O)N[C@@H](Cc2ccccc2)C(=O)O)cc1 — lower, -11.8%
- CC(C)N(Cc1ccccc1)C(=S)Nc1ccc(OC(F)F)cc1 — higher, 14%
- O=C(N/C(=C\c1ccc([N+](=O)[O-])cc1)C(=O)N1CCOCC1)c1cccc(Br)c1 — lower, -5.24%
- COc1ccccc1NC(=O)COC(=O)c1ccccc1SCC(=O)N1CCCC1 — higher, 4.59%
- CCS(=O)(=O)N1CCCC(C(=O)NCc2ccc(C)cc2)C1 (stereo not drawn) — lower, -10.9%
- O=C(NCc1ccccc1)C1CCCN(S(=O)(=O)c2cccs2)C1 (stereo not drawn) — higher, 14.9%
- C/C(=N\NC(=O)c1cccc([N+](=O)[O-])c1)c1cccnc1 — higher, 40.6%
- O=C(NC1CCC(O)CC1)c1ccccc1OCc1ccc(F)cc1 (stereo not drawn) — lower, -10.5%
- Cc1ccc(C(=O)Nc2nnc(C3=COCCO3)o2)cc1C — lower, -24.4%
- CCOc1ccc(-c2n[nH]c(C)c2-c2ccccn2)c(O)c1 — higher, 6.15%
- COc1ccccc1-c1nc(SC)n[nH]1 — higher, 40.5%
- COc1ccc(-n2c(-c3ccc(OC)c(OC)c3)n[nH]c2=S)cc1 — higher, 11.2%
- COc1ccc(C(=O)CC(=O)c2ccc(C)cc2)c(O)c1 — lower, -27%
- COc1ccc(-c2[nH]ncc2CN(C)Cc2c(C)n[nH]c2C)c(OC)c1 — higher, 10.8%
- COc1ccc(C(=O)NNC(=O)c2cc(C)[nH]n2)cc1 — higher, 37.1%
- Cc1noc(C)c1COC(=O)COc1ccc(-c2ccccc2)cc1 — higher, 34.9%
- COC(=O)c1cc(OC)ccc1-c1ccc(OC)cc1 — lower, -17.5%
- Cc1ccc(S(=O)(=O)N(CCCN(C)C)Cc2ccc3c(c2)OCO3)cc1 — higher, 8%
- O=S1(=O)N=C(N(CCO)/N=C/c2ccccc2F)c2ccccc21 — lower, -23.1%
- COCCCNC(=O)C1CC(=O)N(CCc2ccc(F)cc2)C1 (stereo not drawn) — higher, 34.4%
- CCc1ccc(C(=O)N2CCN(S(=O)(=O)c3sc(C(=O)O)c(C)c3C(=O)O)CC2)cc1 — lower, -11.1%
- CCOc1ccc2[nH]c3nc(SCC(=O)NC4CCCC4)nnc3c2c1 — higher, 1.69%
- CN(C(=O)CN1C(=O)NC(C)(CCc2ccccc2)C1=O)c1ccccc1 (stereo not drawn) — lower, -15.5%
- Cc1ccc(C)c(NS(=O)(=O)c2c(C)[nH]c(C)c2C(=O)N2CCCCC2)c1 — lower, -9.06%
- CCOc1ccc(C(=O)CCC(=O)NC2=NCCS2)cc1 — lower, -20.4%
- C=C(C)COc1ccc(-c2nc(N)ncc2-c2ccccc2OC)c(O)c1 — lower, -82.5%
- COc1ccccc1-c1n[nH]c2c1[C@H](C)CC[C@H]2C(C)C — higher, 48.4%
- Cc1ccc(CN(CC(=O)NC2CCCCC2)C(=O)c2csnn2)cc1 — higher, 18.1%
- Cc1ccc([N+](=O)[O-])cc1S(=O)(=O)N1CCCN(C)CC1 — higher, 18.6%
- CCC1=C(OC(=O)N(CC)CC)N2C(=O)OC(=NCC3CC3)[C@]2(C)[C@H]2C1=CC[C@H]1C(=O)N(CC(=O)OC)C(=O)[C@H]12 — higher, 19.4%
- NC(=O)COC(=O)c1ccc2c(c1)C(=O)N(Cc1ccco1)C2=O — higher, 13.7%
- Cc1ccc(Cc2nnc(SCC(=O)Nc3ccccc3C)[nH]c2=O)cc1 — higher, 10%
- CCC(C)NC(=O)C1c2ccccc2C(=O)N1Cc1ccccc1 (stereo not drawn) — lower, -1.99%
- CC(CC(=O)Nc1cc(C(F)(F)F)ccc1Cl)c1ccccc1 (stereo not drawn) — higher, 5.12%
- NC(=O)Nc1cccc(C(F)(F)F)c1 — higher, 25.6%
- O=C(O)CCC(=O)Nc1ccc(OCC2CCCO2)cc1 (stereo not drawn) — lower, -4.69%
- COc1ccc(CNC(=O)CSc2n[nH]c(N)n2)cc1OC — higher, 33.8%
- CN(Cc1cnccn1)C(=O)c1cc(COc2cccc(C(F)(F)F)c2)on1 — lower, -2.2%
- O=C1N/C(=C/c2cccs2)C(=O)N1Cc1ccc(F)cc1 — lower, -9.77%
- CC(C)C(c1nnnn1Cc1ccccc1)N1CCC(C(N)=O)CC1 (stereo not drawn) — lower, -13%

With O=C(Nc1cccc(NC(=O)c2cccc(F)c2)c1)c1ccccc1 the activity change, negative = inhibition was 0% [at 0.00184 µM].

With CC(=O)c1ccc(NC(=S)N(Cc2ccccc2)C(C)C2CC2)cc1 (stereo not drawn) the Potency was 13.1 µM (active).
For O=C(NCc1ccc2c(c1)OCO2)C1CCCN(S(=O)(=O)c2cccs2)C1 (stereo not drawn), the Potency was 9.28 µM (active).
With C=C(C)COc1ccc(-c2n[nH]c(C)c2-c2ccccc2)c(O)c1 the Potency was 1.85 µM (active).
With COc1ccc(-c2n[nH]c(C)c2-c2ccc(OC)c(OC)c2)c(O)c1 the Potency was 13.1 µM (active).
In the case of COc1ccc(-c2c(-c3ccc(OC)cc3O)nc(C)nc2C(F)(F)F)cc1, the Potency is reported as 7.38 µM (active).
For COc1ccc(-c2n[nH]c(C)c2-c2ccccc2OC)c(O)c1, the Potency was 9.28 µM (active).
In the case of C=C(C)COc1ccc(-c2n[nH]c(C)c2-c2ccccc2OC)c(O)c1, the Potency is reported as 8.28 µM (active).
For CCC1=C(OC(=O)N(CC)CC)N2C(=O)OC(=NCCc3c[nH]c4ccccc34)[C@]2(C)[C@H]2C1=CC[C@H]1C(=O)N(CC)C(=O)[C@H]12, the Potency was 9.28 µM (active).
In the case of O=C(NNc1ccccc1Cl)C(O)(c1cccc(C(F)(F)F)c1)c1cccc(C(F)(F)F)c1, the Potency is reported as 3.29 µM (active).
With Fc1ccc(Cn2nnnc2C(c2cccs2)N2CCCCCC2)cc1 (stereo not drawn) the Potency was 13.1 µM (active).
